Compounds with a hit are over-represented: about 0.67% of the library has one in this group of screens.
S-ASM inh: inhibitors of human secretory acid sphingomyelinase; P17405; placental ASM, HMU-PC fluorogenic substrate, 60 min; Potency, µM (highest dose often 57.5 µM), without a hit: at the highest dose activity change, negative = inhibition, usual class: inhibitors; 0.006% of 340,000 active; AID 504937; active = well fitted inhibition curve with a large enough effect; inconclusive = small, poorly fitted or top-dose-only effect; inactive = no such curve, though single readings can be large or run the other way
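Fluorogenic HMU-PC substrate (9 uM final) is turned over by placental ASM in 60 min at 37 C after a 10 min compound preincubation. Reaction ended by alkaline stop (pH 10), with fluorescence read at 386/447 nm.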
Rango-impB inh: inhibitors of Rango-importin beta complex formation; Q14974; Rango CFP/YFP FRET sensor + importin beta, 45 min; Potency, µM (series often up to 92.2 µM), inactives show at the top dose inhibition of complex formation; 0.031% of 340,000 active; AID 540263;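 note: 0% = DMSO wells and 100% = buffer wells lacking importin beta; nearly all actives have a fitted effect of over 15% in size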
Target sequence (Q14974 whole entry, looked up): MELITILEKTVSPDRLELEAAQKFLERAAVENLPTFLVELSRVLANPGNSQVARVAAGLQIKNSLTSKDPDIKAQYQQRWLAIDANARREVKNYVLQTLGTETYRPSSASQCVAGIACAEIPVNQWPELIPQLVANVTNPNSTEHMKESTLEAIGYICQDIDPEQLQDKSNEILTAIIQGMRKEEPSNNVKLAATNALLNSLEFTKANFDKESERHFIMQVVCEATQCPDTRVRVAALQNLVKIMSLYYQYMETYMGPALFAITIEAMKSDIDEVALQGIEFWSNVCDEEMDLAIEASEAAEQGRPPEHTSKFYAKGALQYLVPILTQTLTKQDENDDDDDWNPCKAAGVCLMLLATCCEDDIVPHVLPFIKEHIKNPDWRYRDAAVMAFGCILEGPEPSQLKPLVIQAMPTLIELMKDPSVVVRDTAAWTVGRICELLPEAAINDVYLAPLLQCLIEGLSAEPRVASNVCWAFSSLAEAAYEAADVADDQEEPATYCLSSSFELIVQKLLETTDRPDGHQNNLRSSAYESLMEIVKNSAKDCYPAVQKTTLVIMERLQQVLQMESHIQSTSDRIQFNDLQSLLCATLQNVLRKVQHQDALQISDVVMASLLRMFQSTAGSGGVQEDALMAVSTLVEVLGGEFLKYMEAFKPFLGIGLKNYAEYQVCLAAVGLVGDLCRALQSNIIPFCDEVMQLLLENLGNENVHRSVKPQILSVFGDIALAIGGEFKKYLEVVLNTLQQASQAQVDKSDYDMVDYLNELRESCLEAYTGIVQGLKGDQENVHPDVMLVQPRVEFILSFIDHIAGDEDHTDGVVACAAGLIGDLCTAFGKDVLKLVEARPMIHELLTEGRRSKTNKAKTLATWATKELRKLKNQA
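FRET biosensor Rango (snurportin 1 IBB between N-terminal EYFP and C-terminal Cerulean), 50 nM in PBS/1 mM DTT/0.02% Tween-20/0.1% BSA, preincubated 5 min RT with compound; 0.125 microM importin beta added, 45 min RT, CFP/YFP FRET ratio read.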
Rango dissoc inh: prevents RanGTP from dissociating the Rango-importin beta complex. O95149+P62826. Biochemical FRET Rango-importin beta, RanGTP-induced dissociation. Potency, µM (series often up to 46.1 µM), for the others: at the highest dose activity change, negative = inhibition. 0.071% of 340,000 active. AID 540253; note: % of control where 0% means no effect; nearly all actives have a fitted effect of over 45% in size
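Compounds sat 5 min at room temperature with 0.1 uM Rango biosensor plus 0.25 uM importin beta, then FRET pre-read. RanGTP-RCC1 (0.6 uM Ran, 2mM GTP, 0.2 uM RCC1) added for 45 min, and the CFP/YFP post-read measured blocked complex dissociation.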
gsp ag: activates gsp, the McCune-Albright syndrome mutation; gsp mutant cells, cAMP HTRF, 30 min; Potency, µM (highest dose often 76.9 µM), for inactives: top-dose activation (cAMP increase), usual class: activators; 0.13% of 340,000 active; active = well fitted activation curve with a large enough effect; inconclusive = small, poorly fitted or top-dose-only effect, or another doubt; inactive = no such curve, though single readings can be large or run the other way; cell line not stated here;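 note: phosphodiesterase inhibitor Ro 20-1724 added with compounds to block cAMP breakdown; nearly all actives have a fitted effect of over 60% in size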
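Cells stably selected in G418 were plated at 2000/well, grown 16-24 hr, then given compounds in DMSO with the PDE inhibitor […] (300 uM solution added) for 30 min at 37C; cAMP was read by HTRF.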
gsp antag: antagonists of gsp mutant (McCune-Albright syndrome); 0.4% of 340,000 active; Potency, µM (titrated, usually from 76.9 µM), for inactives: top-dose activity change, negative = inhibition, usual class: inhibitors; gsp-mutant cells, cAMP HTRF, 30 min; calls by dose curve; cell line not stated here;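 note: intracellular cAMP measured with PDE inhibitor Ro 20-1724 present during compound exposure; % is set by controls: 0 for no effect and ±100 for the full control effect; nearly all actives have a fitted effect of over 65% in size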
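Measurement of cellular cAMP by homogeneous time-resolved fluorescence following a 30 min compound exposure at 37C. The PDE inhibitor […] was present throughout; the assay buffer was DPBS with 0.05% BSA and 0.005% Tween 20.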
The depositor's hits bear a star; i = inactive; u = inconclusive; x = no result shown; [ ] = remark or other dose. Unless noted, calls come from the whole dose curve. Potency is the fitted concentration of half-maximal effect.

SMILES | S-ASM inh | Rango-impB inh | Rango dissoc inh | gsp ag | gsp antag
COC(=O)CCC(=O)OC1(C)C(=O)C2=CN(C3CCCC3)C(c3ccc(OC)cc3)=CC2=C(Br)C1=O (stereo not drawn) | 0% | u | 9.2µM* | x | -23%
COc1cc(C2C(C#N)=C(N)Oc3cc(N)ccc32)cc(OC)c1OC (stereo not drawn) | 26% | u | u | 20% | 15%[15.4 µM]
CC(=O)N1c2ccc(S(=O)(=O)N3CCC(C(=O)NCCc4ccc(Cl)cc4)CC3)cc2CC1C (stereo not drawn) | -7% | 0% | -3% | u | 35µM*
COc1cc2c(cc1NC(=O)C(C)Sc1ccc(NC(C)=O)cc1)oc1ccccc12 (stereo not drawn) | -23% | 2% | 8% | u | 20µM*
O=C(CNC(=O)c1ccc(Cl)cc1)OCCCOC(=O)CNC(=O)c1ccc(Cl)cc1 | 0% | -3% | 8% | -15% | -9%
COc1ccc(NC(=O)COC(=O)C2CC2)cc1S(=O)(=O)N1CCCCC1 | -1% | -4% | -14% | 6% | 11%
Cc1cc(C)n(C(=O)CNC(=O)c2ccc(C(C)(C)C)cc2)n1 | -4% | 5% | -1% | 8% | 1%
O=C(NC1CC1)c1cccc(Nc2ccc(-c3ccc4c(c3)OCCO4)nn2)c1 | -6% | -2% | 1% | -18% | 32µM*
O=C(Nc1nc2ccccc2c(=O)s1)c1ccc(F)cc1Cl | -1% | -5% | 18% | 14µM* | 7%
O=C(COC(=O)c1cccc(NS(=O)(=O)/C=C/c2ccccc2)c1)Nc1ccccc1OC(F)F | -1% | 0% | 8% | u | -4%
CC1CCCCN1C(=O)c1cccc(NC2=C(Cl)C(=O)N(Cc3ccccc3)C2=O)c1 (stereo not drawn) | -13% | u | -10% | -5% | 28µM*
C=CCN1C(=O)CS/C1=N\S(=O)(=O)c1ccc(Cl)cc1 | 1% | -2% | -14% | -52% | -6%
COc1ccc(/C=N/NC(=O)c2ccccc2O)cc1Cn1cc(Cl)cn1 | u | 8% | 1% | -36% | -32%
Cc1ccc(NC(=O)C2c3ccccc3Oc3ccccc32)c(C)c1 | -1% | 0% | 3% | 2% | -4%
O=C(O)CCCNc1c(C(=O)Nc2ccc(Cl)cc2)cc([N+](=O)[O-])cc1[N+](=O)[O-] | -2% | 2% | 8% | -3%[15.4 µM] | -12%
CSc1ccc(/C=C(\C#N)C(=O)Nc2cccc(C)c2)cc1 | 10% | u | u | -10% | -2%
COc1cc(NC(=O)c2cc3ccccc3cc2O)c(OC)cc1Cl | 14% | 0% | -5% | u | 20µM*
C[C@H]1CN([C@@H](C)CO)C(=O)c2cc(Br)cnc2O[C@H]1CN(C)C(=O)c1cccnc1 | x | x | x | 32µM* | x
Cc1cc(Br)ccc1NC(=O)CN(C)C(=O)C1CCN(c2ncnc3sc(C)c(C)c23)CC1 | x | u | -5% | 1% | 32µM*
Fc1ccc(N2N=C(c3cccs3)CC2c2ccccc2)cc1 (stereo not drawn) | i | u | 9.2µM*[inhibitor] | 0%[15.4 µM] | 8%
O=C(/C=C/c1cccc(Cl)c1)NCc1ccccc1 | 0% | -2% | 6% | 6%[15.4 µM] | x
COc1cc(/C=C2\C(=N)N3N=C(S(C)(=O)=O)SC3=NC2=O)ccc1OC(=O)c1ccco1 | u | u | 5.8µM* | -49% | 0%
CCc1ccccc1NS(=O)(=O)c1ccc(OC)c2ncccc12 | 4% | -2% | -29% | 0% | 28µM*
COc1ccc(C2C(C(=O)c3ccco3)=C(O)C(=O)N2Cc2cccnc2)cc1OC (stereo not drawn) | -5% | 0% | -13% | 6% | 4%
Cc1ccc(-c2csc(NC(=O)c3c(C)noc3C)n2)cc1 | -12% | 3% | 12% | -39% | u
SMILES | S-ASM inh | Rango-impB inh | Rango dissoc inh | gsp ag | gsp antag
CC(CNC(=O)CC(C)(C)C)NC(=O)CC(C)(C)C (stereo not drawn) | 1% | -1% | -1% | 14% | 14%
COc1ccc(CCNC(=O)c2cc(-c3ccccc3)c(N3CCOCC3)s2)c(OC)c1OC | -2% | 0% | -7% | -18% | 32µM*
CCn1ccnc1CN(C)Cc1c(C(=O)N2C[C@@H](C)O[C@@H](C)C2)nc2ccc(Cl)cn12 | 1% | -1% | 10% | u | 3%
CCOC(=O)C(C)Sc1nc(-c2ccco2)cc(C(F)(F)F)c1C#N (stereo not drawn) | 340% | -3% | u | -20% | 35µM*
CCOc1ccc(-c2c(C(=O)N/N=C/c3c[nH]c4ccccc34)nnn2-c2nonc2N)cc1 | 0% | 0% | 1% | u | 25µM*
Cc1nn(CCC(=O)O)c2nc(-c3cccnc3)cc(C(F)(F)F)c12 | 11% | 0% | 17% | -7% | 0%
Cc1cccc(CN2CCN(C(=O)CCl)CC2)c1 | 5% | 3% | -10% | -22% | 19%
COCCSc1ccccc1C(=O)N1CCc2ccccc2C1 | 1% | -2% | -19% | 9%[15.4 µM] | x
Cc1cc(C(=O)N2CCCC(C(=O)c3ccc(Oc4ccccc4)cc3)C2)n[nH]1 (stereo not drawn) | -9% | 0% | -3% | -10% | 35µM*
Cc1ccc(N2C3=C(C(=O)CC(C)(C)C3)C(c3cn(C)nc3C)C3=C2CC(C)(C)CC3=O)cc1 | 263% | u | u | u | u
COc1ccc(CCNC(=O)Cn2c(=O)n(-c3cc(F)ccc3F)c(=O)c3sccc32)cc1OC | 1% | 1% | 2% | -28% | 32µM*
COC(=O)C(C(=O)OC)=C(/C=C/N(C)C)N(C)C | 3% | 0% | -3% | -23% | 5%
O=C(c1ccc(N2CCN(C(=O)c3ccccc3Br)CC2)cc1)c1cccc(F)c1 | -3% | u | -2% | u | u
O=C(COc1ccc(Cl)cc1Br)NC(=O)NCc1ccccc1 | -1% | u | 0% | -3%[15.4 µM] | 3%
N#Cc1cccc(C(=O)Nc2ccc(S(=O)(=O)Nc3nccs3)cc2)c1 | -1% | u | 9.2µM* | 3% | 10%
COc1ccc(/C=N/NC(=O)c2nnn(-c3nonc3N)c2-c2cccs2)cc1OC | -15% | u | 2% | 18% | -13%
Cc1nn(C)cc1C1C2=C(CC(C)(C)CC2=O)N(c2ccccc2)C2=C1C(=O)CC(C)(C)C2 | 217% | u | 8.2µM* | u | -13%
Cn1c(SCC(=O)Nc2nccs2)nnc1-c1ccc(S(=O)(=O)N2CCCC2)cc1 | 0% | -2% | -3% | 16% | -25%
CCCn1c(N)c(C(=O)CSc2nnc(-c3cccs3)n2C2CC2)c(=O)[nH]c1=O | -2% | 0% | -13% | -35% | 9%
CC(C)(C)c1ccc(C(=O)Nc2cccc3c(=O)[nH][nH]c(=O)c23)cc1 | 130% | u | u | -5%[15.4 µM] | 4%
C[C@@H]1CN([C@@H](C)CO)C(=O)CCCn2nncc2CO[C@@H]1CN(C)C(=O)c1ccc(N2CCN(C)CC2)cc1 | x | x | x | 10µM* | x

Bioassay records deposited in PubChem by National Center for Advancing Translational Sciences (NCATS).
